# Assay outcomes as filed in PubChem.
# TIM10 inh = growth inhibitors of isogenic TIM10 control yeast, primary screen, counter-screen for tim10-1 yeast inhibitor project, luminescence, uHTS; 330,000 compounds, 1.4% hits; inhibition, % at 10 µM; S. cerevisiae TIM10 strain growth, BacTiter-Glo luminescence, 24 h;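 active = inhibition of 40% or more at the single tested concentration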;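 note: wild-type TIM10 isogenic control strain grown at permissive 25 °C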
# PfHsp90 set2 = growth inhibition of PfHsp90-expressing yeast, primary screen, antimalarial PfHsp90 inhibitor project, S. cerevisiae, BacTiter-Glo luminescence, single point, set 2. BacTiter-Glo ATP, 48 h; yeast lacking PDR1 and PDR3 efflux regulators. AID 504621, 2011. 310,000 compounds, 0.32% hits. inhibition, % at 9.4 µM;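 active = every replicate shows inhibition above about 80%, whatever the replicate mean, limit read from the data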;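 note: 0% = DMSO neutral controls and 100% = 20 µM radicicol positive controls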
# tim23-1 inh = growth inhibitors of tim23-1 mutant yeast, primary screen, luminescence, uHTS | S. cerevisiae tim23-1 growth, BacTiter-Glo luminescence, 24 h | inhibition, % at 20 µM | 330,000 compounds, 1.3% hits;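 active = growth inhibition of the mutant yeast at or above 50%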;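 note: temperature-sensitive mutant grown at 25 °C; plate controls were DMSO-treated mutant yeast for no effect and medium wells lacking yeast for full effect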
# tim10-1 inh = growth inhibitors of tim10-1 mutant yeast, primary screen, luminescence, uHTS. S. cerevisiae tim10-1 ts strain growth, BacTiter-Glo, 24 h. inhibition, % at 20 µM. 330,000 compounds, 2.2% hits;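 active = inhibition of at least 40%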;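 note: mutant grown at 25 °C; 0% = DMSO wells with yeast and 100% = wells holding no yeast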
# SUMO Mot1 rescue = yeast Mot1-301 growth rescue at high temperature, primary screen, SUMOylation pathway inhibitor project, S. cerevisiae, ATP luminescence, 38.5C. S. cerevisiae Mot1-301 growth rescue; percent above DMSO median, 100 means doubled. growth rescue, % at 18.8 µM. 320,000 compounds, 1% hits;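 active = every valid replicate shows activation above 250% relative to neutral control wells; inactive = the rest, any valid replicate at or below 250%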;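 note: OY570 slx delta 5 strain wells were the positive control but not used for scaling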
# An asterisk follows results filed as active; nt = not tested or not shown. The list is not random: actives were taken first. Their share in the collection is about 4.4%.
SMILES,TIM10 inh,PfHsp90 set2,tim23-1 inh,tim10-1 inh,SUMO Mot1 rescue
O=S(=O)(Nc1nc2ccccc2nc1N1CCN(c2ccccn2)CC1)c1ccc(Cl)cc1,nt,104*,nt,nt,nt
CCOc1ccc(CC(=O)Nc2sc(Cc3ccccc3)cc2C(N)=O)cc1OCC,-6,4,11,3,-2
O=C(C1CCC(CNS(=O)(=O)c2ccccc2)CC1)N1CCOCC1 (centres undefined),-8,8,-4,-4,91
Cn1c(-c2ccccc2)cnc1NCc1ccc(-c2ccccc2)cc1,-90,-18,-12,18,383*
Cc1ccc(-c2nc(-c3ccccn3)sc2CC(=O)O)cc1,8,-38,21,3,328*
Cc1cc(NC(c2ccc(Cl)cc2)c2ccc3cccnc3c2O)no1 (centres undefined),17,101*,44,18,41
NC(=S)N/N=C/c1c[nH]c2ccccc12,-3,-4,7,-1,1
CCCCc1cc(=O)oc2c3c(cc(OCC(=O)N4CCC[C@H]4C(=O)O)c12)OC(C)(C)CC3,3,-4,-3,-11,721*
CCN1CCN(C(c2ccc(C(F)(F)F)cc2)c2ccc3cccnc3c2O)CC1 (centres undefined),-54,121*,49,28,-17
COc1ccc(C(=O)NC(=S)NCc2ccccc2)cc1,21,-54,40,34,nt
C=C[C@@H]1c2cc(C)ccc2N(S(=O)(=O)c2ccc(C)cc2)[C@H](c2ccc(OC(C)=O)cc2)C1(C#N)C#N,11,-21,24,24,15
CC(=O)NC(c1ccc(Cl)cc1)c1ccc2cccnc2c1O (centres undefined),nt,114*,nt,nt,nt
CCOC(=O)c1c(NC(=O)CSc2nc3ccc(C)cc3[nH]2)sc2c1CC(C)(C)NC2(C)C,1,7,24,23,10
O=C(O)CC/C(=N/Nc1ccc([N+](=O)[O-])cc1)C(=O)O,12,100*,-29,-54,208
O=C(COC(=O)c1cccc(O)c1)Nc1ccc(S(=O)(=O)N2CCOCC2)cc1,-5,15,-6,-6,-5
COc1ccccc1Cn1c(C(C)C)nc2ccccc21,25,9,22,13,16
Cc1ccc(C(c2nnnn2C2CCCCC2)N2CCc3ccccc32)cc1 (centres undefined),24,-13,32,27,-9
CCOC(=O)C1=C(N)N2C(=O)C(C)SC2=C(C(=O)OC)C1c1ccccc1OC (centres undefined),-15,133*,-16,25,13
Cc1ccc(C(=O)N[C@H](C(=O)Nc2sccc2C(N)=O)C(C)C)cc1,-22,-8,0,-1,-21
COc1ccc(N=C2SCC(c3ccc([N+](=O)[O-])cc3)=NN2CCO)cc1,11,1,31,8,61
CCc1nnc(NC(=O)COc2ccc3c(c2)OCO3)s1,-8,-24,-12,-21,260*
O=C(c1csc(Nc2cccc3ccccc23)n1)N1CCCC1,-13,-25,14,2,607*
COc1ccccc1/C=C/C=N/NC(=O)c1cc(-c2ccc(C)o2)[nH]n1,-2,-9,19,-32,308*
COc1ccc(CCC(=O)OCC(=O)NCc2ccc(OC)c(OC)c2)cc1OC,-3,-9,-2,1,48
Oc1c(C(c2ccccc2)N2CCOCC2)ccc2ccccc12 (centres undefined),nt,101*,nt,nt,nt
SMILES,TIM10 inh,PfHsp90 set2,tim23-1 inh,tim10-1 inh,SUMO Mot1 rescue
CC1CCN(C(=O)COC(=O)c2ccc([N+](=O)[O-])o2)CC1,0,13,20,18,13
S=C(NCc1cccs1)Nc1ccccc1Cl,18,-23,25,27,-38
CC(=O)Oc1c(S(=O)(=O)c2ccc(C)cc2)c(C)nn1-c1ccccc1,-6,7,0,-12,-6
CC(/C=N/NC(=O)c1ccc(Cn2cc([N+](=O)[O-])cn2)o1)=C\c1ccccc1,-10,23,-7,-24,9
Cc1ccc(NC(=O)c2cc(N3C(=O)C=CC3=O)ccc2Cl)cc1C,-1,110*,14,21,132
Cc1cccc(N2C(=O)c3ccccc3C2=O)n1,7,28,21,24,5
O=S(=O)(c1ccc(SCCOc2ccc(F)cc2)nc1)N1CCCC1,0,nt,36,21,-4
O=C(C(=O)N1CCN(c2cccc(Cl)c2)CC1)c1cn(CC(=O)N2CCOCC2)c2ccccc12,0,13,9,7,16
